RORgamma inh – inhibitors of mouse ROR gamma transcriptional activity. P51450. Drosophila S2 Gal4-RORgamma UAS-luciferase reporter, 20 h. Potency, µM (doses to about 53.6 µM), for inactives: at the highest dose activity change, negative = inhibition, most hits filed as inhibitors. 310,000 compounds, 5.4% hits. AID 2551; also: potency is read from the fitted curve at half-maximal effect; nearly all actives have a fitted effect of over 60% in size
Target sequence (P51450 whole entry, looked up, the tested form may be a part): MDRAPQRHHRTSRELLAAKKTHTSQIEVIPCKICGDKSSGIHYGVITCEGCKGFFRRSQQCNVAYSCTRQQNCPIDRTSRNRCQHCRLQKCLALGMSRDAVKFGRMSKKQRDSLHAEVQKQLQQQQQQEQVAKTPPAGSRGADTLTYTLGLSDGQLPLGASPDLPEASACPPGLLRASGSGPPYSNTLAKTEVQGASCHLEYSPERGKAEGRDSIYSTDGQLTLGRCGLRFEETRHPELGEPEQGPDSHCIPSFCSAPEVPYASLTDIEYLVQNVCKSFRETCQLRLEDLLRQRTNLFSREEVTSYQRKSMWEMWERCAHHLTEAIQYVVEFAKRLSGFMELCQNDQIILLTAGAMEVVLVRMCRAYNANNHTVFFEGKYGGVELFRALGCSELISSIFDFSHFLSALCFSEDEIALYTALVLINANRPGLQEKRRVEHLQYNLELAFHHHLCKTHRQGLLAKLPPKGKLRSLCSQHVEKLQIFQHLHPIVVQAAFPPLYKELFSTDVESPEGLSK
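Stably transfected Drosophila Schneider cells are the test system, with ROR gamma fused to Gal4 and luciferase under UAS control; luminescence is read after 20 hr of 700 uM copper sulfate induction at ambient temperature.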
LDHA block – inhibitors of human lactate dehydrogenase A. P00338. purified LDHA, NADH/diaphorase-resazurin fluorescence; active compounds read low. activity change, % (values are at about 110 or 230 µM). 480,000 compounds, 0.15% hits; in the data active = activity change below about -30%; inconclusive = mostly about -25% to -30%;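 also: plate controls were DMSO wells for no effect and wells without enzyme for full effect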
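Human LDH5 (2 nM) was incubated with 0.06 mM NADH and 0.2 mM pyruvate for 5 min at room temperature in Tris pH 7.4. Remaining NADH was coupled through diaphorase/resazurin, and resorufin fluorescence was read at 0 and 20 min.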
VP16 counter – inhibits Gal4-VP16 luciferase reporter, ROR gamma counter-screen; Potency, µM (doses to about 53.6 µM), for the others: at the highest dose activity, negative = inhibition, most hits filed as inhibitors; Drosophila S2 Gal4-VP16 UAS-luciferase, luminescence, 20 h; 310,000 compounds, 3.5% hits;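 also: Gal4-VP16 expression switched on by copper sulfate through the metallothionein promoter; potency is read from the fitted curve at half-maximal effect; nearly all actives have a fitted effect of over 50% in size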
IL-1B inflam inh – inhibitors of inflammasome signaling (IL-1 beta secretion); THP-1 LPS/ATP IL-1B secretion, AlphaLISA, 16 h; active compounds read low; activity change, % at 57.5 µM; 360,000 compounds, 4.7% hits; AID 743279; in the data active = activity change below about -50%; inconclusive = mostly about -30% to -49%
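THP-1 cells pretreated 1 hr with compounds (up to 57.5 uM final), then stimulated with LPS (250 ng/mL final) plus ATP (1.25 mM final); secreted IL-1B measured by AlphaLISA after 16 hr, decreased signal indicating inhibition.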
TDP1 cell CPT – growth inhibition of DT40 Tdp1-/-;hTDP1 cells with camptothecin (screen for TDP1 inhibitors); chicken DT40 Tdp1-/-;hTDP1 cells + 20 nM CPT, ATP luminescence, 48 h; Potency, µM (doses to about 46.2 µM), for inactives: at the highest dose activity change, negative = growth inhibition, hits mostly inhibitors; 420,000 compounds, 12% hits; AID 686979; also: potency is read from the fitted curve at half-maximal effect; nearly all actives have a fitted effect of over 55% in size
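Cell growth measured by CellTiter-Glo luminescence after a minimum 48 h, 37 C compound exposure with 20 nM CPT in Tdp1-knockout DT40 cells stably expressing hTDP1, seeded 400/well; qHTS titration format.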
DT40 TDP1 no CPT – qHTS for Inhibitors of human tyrosyl-DNA phosphodiesterase 1 (TDP1): qHTS in cells in absence of CPT. DT40 Tdp1-/- hTDP1 cells, no CPT, ATP luminescence, 48 h. Potency, µM (highest dose often 46.2 µM), for inactives: at the top dose activity change, negative = growth inhibition, hits mostly inhibitors. 420,000 compounds, 15% hits; also: potency is read from the fitted curve at half-maximal effect; nearly all actives have a fitted effect of over 55% in size
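Growth of hTDP1-complemented DT40 Tdp1-knockout cells is measured by ATP luminescence after at least 48 hr compound exposure at 37 °C, with DMSO substituting for the 20 nM CPT used in the parallel screen.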
* = called active by the depositor; u = inconclusive; x = no result shown; [ ] = another dose, or the depositor's remark. In the library only some 18% were active in any assay of this set; here they are far more common. Unless noted, calls follow the shape of the dose curve; as a rule, active = well fitted curve in the direction sought with a large enough effect; inconclusive = small, poorly fitted or top-dose-only effect, or another doubt; inactive = no such curve, though single readings can be large; an effect the other way counts as inactive or inconclusive. Unless noted, % is scaled to controls: 0 for no effect and ±100 for the full control effect.

SMILES	RORgamma inh	LDHA block	VP16 counter	IL-1B inflam inh	TDP1 cell CPT	DT40 TDP1 no CPT
COc1ccc2ccccc2c1-c1c(OC)ccc2ccccc12	-10%	x	-1%	x	x	x
O=C(CO/N=C/c1ccccc1OC(F)F)N1CCc2ccccc21	13%[10 µM]	-2	-6%	28	-3%	10%
COc1ccc(NC(=O)C2CCC(CNS(=O)(=O)c3ccc(Br)s3)CC2)c(OC)c1 (configuration not stated)	x	-15	x	x	18µM*	u
O=C(Nc1ccccc1)c1ccc(CSc2ccc3c(c2)OCCCO3)cc1	x	3	x	x	x	x
COc1ccc(/C=C(\C#N)C(=O)NC(C)c2ccccc2)cc1O (configuration not stated)	13%	-4	-2%	-87*	-25%	u
Cc1oc(-c2nc(C#N)c(NC3CC3)o2)cc1S(=O)(=O)N(C)c1ccccc1	x	-6	x	x	x	x
CSc1ccc(CN(C)Cc2cc(=O)oc3c(C)c(C)ccc23)cc1	9%	-4	u	24	21µM*	u
CC(C)(C)OC(=O)C[C@@H]1C/C=C\C[C@H](CC(=O)N(CCO)Cc2ccccc2)C(=O)NC[C@@H](c2ccccc2)OC1=O	x	-6	x	-23	u	23µM*
COc1ccc(/C=N/NC(=S)Nc2cc(S(=O)(=O)N3CCOCC3)ccc2N2CCOCC2)cc1O	u	-2	u	0	9.2µM*	u
O=C(COc1ccccc1)Nc1nc(-c2ccncc2)cs1	31%	-5	-5%	37	21µM*	16µM*
COc1ccc(N=C2C(=S)N(c3ccc(OC)cc3)C(=NS(=O)(=O)c3ccccc3)N2c2ccccc2)cc1	x	12	x	-5	1.5µM*	1.5µM*
CN(c1ccc(F)cc1)S(=O)(=O)c1ccc(Cl)c(C(=O)Nc2ccncc2)c1	x	-4	x	33	18µM*	13µM*
CN=C(c1ccc(C)cc1)n1c(=S)nc(-c2ccc(C)cc2)n(C)c1=S	u	-4	-2%	23	u	18µM*
COCCN(C(=O)c1ccco1)c1nc(-c2ccc(OC)cc2)cs1	x	1	x	24	26µM*	16µM*
CC1CCCN(c2ccc(C(=O)NCc3ccc4c(c3)OCO4)cc2[N+](=O)[O-])C1 (configuration not stated)	32%	-5	-2%	0	u	u
CCOC(=O)Cc1nnc(NC(=O)C(CC)Sc2nc(C)cc(=O)[nH]2)s1 (configuration not stated)	-2%	0	-2%	5	u	16µM*
Cc1cccc(N=C2NN=C(c3c(C)[nH]c4ccccc34)CS2)c1	33%	-7	u	u	u	u
COc1cc(OC)c(OC)cc1/C=C/C(=O)OCC(=O)Nc1c(C)n(C)n(-c2ccccc2)c1=O	x	0	x	-15	u	1µM*
COc1ccc(N2CCN(C(=O)CSc3nnnn3-c3ccc4c(c3)OCCO4)CC2)cc1	u	0	u	-59*	u	u
Cc1cc(N2CCN(c3ccc(F)cc3)CC2)nc2cc(O)ccc12	36%	-2	-1%	23	23µM*	15µM*
CCOC1(OCC)OC(c2ccccc2)=C(C#N)C(C=Cc2ccccc2)C1(OCC)OCC (configuration not stated)	x	-9	x	-6	u	21µM*
CN1CCCCC1CC(=O)O (configuration not stated)	x	-1	x	x	x	x
COc1ccc(S(=O)(=O)Nc2ccc3c(c2)sc(=O)n3C)cc1Cl	x	-5	x	x	23µM*	18µM*
Cc1oc(-c2ccc(C(=O)NCc3cccnc3)cc2)nc1CS(=O)(=O)c1ccccc1	x	7	x	x	x	x
O=C(C1CCCN(S(=O)(=O)c2cccc3cccnc23)C1)N1CCN(c2ccccc2F)CC1 (configuration not stated)	25%	-11	-6%	14	23µM*	15µM*
SMILES	RORgamma inh	LDHA block	VP16 counter	IL-1B inflam inh	TDP1 cell CPT	DT40 TDP1 no CPT
CC(C)CC(=O)Nc1ccc(C(=O)COc2ccc(-c3nnco3)cc2)cc1	18%	-6	2%	-13	u	23µM*
Cc1cc(C)c(S(=O)(=O)N2CCCOC2CNC(=O)C(=O)NCCc2c[nH]c3ccccc23)c(C)c1 (configuration not stated)	u	2	-11%	-15	u	15µM*
Cc1ccnc(N2CCN(C(=O)CSc3nc4ccccc4nc3N3CCC(C)CC3)CC2)c1	41%	3	0%	11	u	u
Cc1ccc(C(=O)Cn2c(=O)n(CCc3ccccc3)c(=O)c3sccc32)cc1	x	-1	x	x	x	x
Cc1cc(-c2nn3c(-c4ccccc4)nnc3s2)c2ccccc2n1	9%	-6	1%[0.365 µM]	19	u	18µM*
C=CCn1c(SCC(=O)NC2CCS(=O)(=O)C2)nnc1-c1cc2c(s1)CCC(CC)C2 (configuration not stated)	u	-8	16%	u	-12%	u
CSc1cccc(NS(=O)(=O)c2ccc3c(c2)oc(=O)n3C)c1	0%	-6	-11%	11	23µM*	u
C=CCn1c(=S)[nH]c2ccc(Br)cc2c1=O	2.8µM*	-4	3.2µM*	12	u	u
COc1cc(C(=O)NNc2nc3cc4c(cc3s2)OCO4)cc(OC)c1OC	u	4	13µM*	-18	u	u
Cc1ccccc1NC(=O)c1nc(S(C)(=O)=O)ncc1N(Cc1ccco1)Cc1ccco1	x	10	x	x	x	x
Cc1cc(Br)ccc1NC(=O)CNC(=O)CCc1ncc(-c2ccc(F)cc2)o1	x	-9	x	x	x	x
CCc1c(C)c2ccc(OCC(=O)c3ccc(C)cc3)cc2oc1=O	x	0	x	x	x	x
C[C@@H]1CCCCO[C@H](CN(C)C(=O)Cc2ccccc2)[C@@H](C)CN([C@H](C)CO)C(=O)c2cc(NC(=O)Nc3ccccc3)ccc2O1	x	2	x	30	-3%	29µM*
CCCCCCC1CC(CC(=O)Nc2ccc([N+](=O)[O-])cc2)C(=O)O1 (configuration not stated)	u	0	u	-61*	18µM*	u
Cc1cccc2c1ccn2CCC(=O)Nc1nnc(CC(C)C)s1	x	1	x	x	x	x
COc1ccc(-c2nc3c(C(=O)NCCN(C)C)cccc3c3ccccc23)cc1	x	1	x	-100*	1.3µM*	4.1µM*
N#Cc1cnn2c1NC1=C(C(=O)CCC1)C2c1ccccc1 (configuration not stated)	x	3	x	x	x	x
Cc1ccc(NC(=O)Cn2ncc(Cl)c(Cl)c2=O)cc1S(=O)(=O)N1CCCCC1	x	-4	x	-75*	7.3µM*	3.3µM*
COc1ccc(Cl)cc1CO/N=C/c1cccc(OC)c1OC	x	0	x	x	x	x
NC(=O)c1c(NC(=O)COC(=O)c2ccc(O)c(Cl)c2)sc2c1CCCC2	x	6	x	55	26µM*	u
COc1c(F)c(F)c(C(=O)Nc2ccc(-c3nc4ccccc4[nH]3)cc2)c(F)c1F	-32%	0	u	9	6.5µM*	4.6µM*
OCCN1CCN(c2ncnc3scc(-c4ccc(F)cc4)c23)CC1	8%	-3	2%	u	-7%	4%
